Measurements taken from PubChem BioAssay (Tox21).
Records with an inconclusive call do not appear. Calls of active or inactive are those of the source. Unless noted, calls follow the shape of the dose curve; as a rule, active = well fitted curve in the direction sought with a large enough effect in the repeat runs; inconclusive = weak or mixed curves; inactive = no such curve, though single readings can be large; an effect the other way counts as inactive or inconclusive.

Tests used:
[1] = qHTS assay to identify small molecule antagonists of the thyroid receptor (TR) signaling pathway - cell viability counter screen (AID 743064); also: nearly all actives have a fitted effect of over 50% in size
Method in brief: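 Viability of T3-stimulated (1 nM final) GH3.TRE-Luc cells is measured by CellTiter-Fluor fluorescence after 23.5 h compound exposure at 37 °C plus 30 min reagent incubation.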

[2] = qHTS assay to identify small molecule antagonists of the thyroid receptor (TR) signaling pathway (AID 743065); also: series mostly up to about 70 µM; nearly all actives have a fitted effect of over 55% in size
Method in brief: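 GH3.TRE-Luc rat pituitary cells carrying two TR response elements driving luciferase were plated for 4 h, given compound plus 1 nM T3 (final), and incubated 23.5 h at 37 C. ONE-Glo luminescence measured reporter inhibition; CellTiter-Fluor fluorescence tracked cytotoxicity.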

[3] = tested on: thyroid hormone receptor (rat, GH3 cells); experiment: qHTS assay to identify small molecule agonists of the thyroid receptor (TR) signaling pathway (AID 743066; calls by dose curve)
[4] = target: Estrogen receptor (Homo sapiens) (UniProt P03372); experiment: qHTS assay to identify small molecule antagonists of the estrogen receptor alpha (ER-alpha) signaling pathway (AID 743069; active = well fitted curve in the direction sought with a large enough effect in the signal ratio in the repeat runs, not every such curve was filed as active; the % refers to the signal ratio)
Sequence of Estrogen receptor (Homo sapiens) (P03372 whole entry, looked up): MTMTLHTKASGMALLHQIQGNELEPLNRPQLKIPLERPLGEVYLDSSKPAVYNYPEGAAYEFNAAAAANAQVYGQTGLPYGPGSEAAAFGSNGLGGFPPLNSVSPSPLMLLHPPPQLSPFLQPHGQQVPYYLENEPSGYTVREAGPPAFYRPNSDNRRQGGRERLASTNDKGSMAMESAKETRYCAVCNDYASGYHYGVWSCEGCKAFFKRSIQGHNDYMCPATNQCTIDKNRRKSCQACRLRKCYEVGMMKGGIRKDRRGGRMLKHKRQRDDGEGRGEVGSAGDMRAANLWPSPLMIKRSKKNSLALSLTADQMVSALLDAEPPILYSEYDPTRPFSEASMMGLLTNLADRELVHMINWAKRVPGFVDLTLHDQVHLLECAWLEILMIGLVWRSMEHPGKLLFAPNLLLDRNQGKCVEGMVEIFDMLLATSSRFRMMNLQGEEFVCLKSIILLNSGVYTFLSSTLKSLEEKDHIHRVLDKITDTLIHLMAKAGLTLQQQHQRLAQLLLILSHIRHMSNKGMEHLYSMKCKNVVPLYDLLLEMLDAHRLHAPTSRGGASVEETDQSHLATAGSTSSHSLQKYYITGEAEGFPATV
Method in brief: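 HEK293 cells stably carrying an ER-alpha-UAS-bla beta-lactamase reporter were pre-cultured overnight in 2% charcoal-stripped FBS medium. Test compounds in DMSO were added together with 17beta-estradiol for 18 hr at 37C. Read-out was fluorescence after 2 hr with LiveBLAzer B/G FRET substrate at room temperature.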

[5] = qHTS assay to identify small molecule antagonists of the estrogen receptor alpha (ER-alpha) signaling pathway - cell viability counter screen (AID 743074; calls by dose curve; also: nearly all actives have a fitted effect of over 45% in size)
[6] = target: Estrogen receptor (Homo sapiens) (UniProt P03372); experiment: qHTS assay to identify small molecule agonists of the estrogen receptor alpha (ER-alpha) signaling pathway (AID 743075; calls by dose curve)
[7] = target: Estrogen receptor (Homo sapiens) (UniProt P03372); experiment: qHTS assay to identify small molecule agonists of the estrogen receptor alpha (ER-alpha) signaling pathway using the BG1 cell line (AID 743079); also: nearly all actives have a fitted effect of over 20% in size
[8] = qHTS assay to identify small molecule antagonists of the estrogen receptor alpha (ER-alpha) signaling pathway using the BG1 cell line (AID 743080; calls by dose curve;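 also: BG1 cells stimulated with 17beta-estradiol alongside compound; series mostly up to about 70 µM; nearly all actives have a fitted effect of over 25% in size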)
Method in brief: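 Seeding, 24 h rest, compound transfer from DMSO, 17beta-estradiol addition, 21.5 h incubation, CellTiter-Fluor (30 min, 37 C), then ONE-Glo (30 min, room temperature): this sequence was run on BG1-Luc-4E2 reporter cells.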

[9] = qHTS assay to identify small molecule antagonists of the estrogen receptor alpha (ER-alpha) signaling pathway using the BG1 cell line - cell viability counter screen (AID 743081);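 also: compound given together with 17beta-estradiol as the ER stimulus; series mostly up to about 70 µM; nearly all actives have a fitted effect of over 45% in size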
[10] = target: Aromatase (Homo sapiens) (UniProt P11511); experiment: qHTS assay to identify aromatase inhibitors (AID 743083); also: series mostly up to about 70 µM; nearly all actives have a fitted effect of over 55% in size
Sequence of Aromatase (Homo sapiens) (P11511 whole entry, looked up): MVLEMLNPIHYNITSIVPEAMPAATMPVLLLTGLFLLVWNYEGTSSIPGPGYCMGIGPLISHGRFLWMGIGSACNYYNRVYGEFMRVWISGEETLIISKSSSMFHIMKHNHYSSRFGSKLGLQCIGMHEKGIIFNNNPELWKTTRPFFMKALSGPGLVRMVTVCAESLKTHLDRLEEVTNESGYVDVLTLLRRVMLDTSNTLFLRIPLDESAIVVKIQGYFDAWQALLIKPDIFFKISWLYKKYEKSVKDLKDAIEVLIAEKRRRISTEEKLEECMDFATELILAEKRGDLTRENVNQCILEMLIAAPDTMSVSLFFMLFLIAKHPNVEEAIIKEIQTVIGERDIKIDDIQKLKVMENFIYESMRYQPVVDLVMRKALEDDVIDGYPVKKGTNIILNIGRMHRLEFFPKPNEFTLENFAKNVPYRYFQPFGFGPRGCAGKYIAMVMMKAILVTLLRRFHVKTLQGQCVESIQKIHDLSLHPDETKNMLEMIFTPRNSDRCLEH

[11] = qHTS assay to identify aromatase inhibitors - cell viability counter screen (AID 743084);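 also: cells stimulated with testosterone during compound exposure; nearly all actives have a fitted effect of over 55% in size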
[12] = target: Aryl hydrocarbon receptor (Homo sapiens) (UniProt P35869); experiment: qHTS assay to identify small molecule that activate the aryl hydrocarbon receptor (AhR) signaling pathway (AID 743085);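 also: HG2L7.5c1 human HepG2 liver cells with stably integrated DRE-driven firefly reporter; series mostly up to about 70 µM; nearly all actives have a fitted effect of over 15% in size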
Sequence of Aryl hydrocarbon receptor (Homo sapiens) (P35869 whole entry, looked up): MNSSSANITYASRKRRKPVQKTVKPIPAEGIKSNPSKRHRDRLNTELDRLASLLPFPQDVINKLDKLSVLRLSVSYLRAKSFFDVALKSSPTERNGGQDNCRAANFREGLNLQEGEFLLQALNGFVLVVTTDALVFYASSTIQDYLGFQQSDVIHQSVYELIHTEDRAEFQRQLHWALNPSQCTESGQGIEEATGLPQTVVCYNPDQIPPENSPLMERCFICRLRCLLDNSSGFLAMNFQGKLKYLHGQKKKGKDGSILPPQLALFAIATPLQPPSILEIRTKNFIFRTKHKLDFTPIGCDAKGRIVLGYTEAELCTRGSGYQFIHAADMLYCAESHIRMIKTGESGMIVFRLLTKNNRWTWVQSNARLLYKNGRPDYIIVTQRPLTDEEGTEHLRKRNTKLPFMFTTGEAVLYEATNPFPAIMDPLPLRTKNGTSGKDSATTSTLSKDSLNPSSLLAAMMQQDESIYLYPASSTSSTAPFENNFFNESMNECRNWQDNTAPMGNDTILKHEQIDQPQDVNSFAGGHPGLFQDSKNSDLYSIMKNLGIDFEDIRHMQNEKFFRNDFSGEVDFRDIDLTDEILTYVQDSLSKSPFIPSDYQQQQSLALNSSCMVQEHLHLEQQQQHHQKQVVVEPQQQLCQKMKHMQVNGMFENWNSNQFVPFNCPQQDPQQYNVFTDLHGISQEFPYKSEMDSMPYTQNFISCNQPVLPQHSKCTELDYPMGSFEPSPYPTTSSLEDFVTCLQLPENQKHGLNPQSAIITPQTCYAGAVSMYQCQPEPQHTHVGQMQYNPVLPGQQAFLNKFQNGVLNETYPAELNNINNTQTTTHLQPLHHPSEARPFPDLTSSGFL
Method in brief: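 A multiplexed format paired cell viability (CellTiter-Fluor fluorescence) with AhR-dependent luciferase output (ONE-Glo luminescence) in the same wells of HepG2 DRE-luc cells after 24 h compound exposure at 37C.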

[13] = qHTS assay to identify small molecule that activate the aryl hydrocarbon receptor (AhR) signaling pathway - cell viability counter screen (AID 743086);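 also: HepG2 liver cells carrying the AhR DRE luciferase reporter; series mostly up to about 70 µM; nearly all actives have a fitted effect of over 45% in size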
Method in brief: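 HepG2-AhR-luc (HG2L7.5c1) cells, 4000/well, were preincubated 5 h at 37C, exposed to compound in qHTS format for 24 hr at 37C, then given CellTiter-Fluor for 30 min; viability was read as fluorescence in the reporter wells.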

[14] = target: Peroxisome proliferator-activated receptor gamma (Homo sapiens) (UniProt P37231); experiment: qHTS assay to identify small molecule agonists of the peroxisome proliferator-activated receptor gamma (PPARg) signaling pathway (AID 743094; active = well fitted activation curve with a large enough effect in the signal ratio in the repeat runs, not every such curve was filed as active; the % refers to the signal ratio)
Sequence of Peroxisome proliferator-activated receptor gamma (Homo sapiens) (P37231 whole entry, looked up): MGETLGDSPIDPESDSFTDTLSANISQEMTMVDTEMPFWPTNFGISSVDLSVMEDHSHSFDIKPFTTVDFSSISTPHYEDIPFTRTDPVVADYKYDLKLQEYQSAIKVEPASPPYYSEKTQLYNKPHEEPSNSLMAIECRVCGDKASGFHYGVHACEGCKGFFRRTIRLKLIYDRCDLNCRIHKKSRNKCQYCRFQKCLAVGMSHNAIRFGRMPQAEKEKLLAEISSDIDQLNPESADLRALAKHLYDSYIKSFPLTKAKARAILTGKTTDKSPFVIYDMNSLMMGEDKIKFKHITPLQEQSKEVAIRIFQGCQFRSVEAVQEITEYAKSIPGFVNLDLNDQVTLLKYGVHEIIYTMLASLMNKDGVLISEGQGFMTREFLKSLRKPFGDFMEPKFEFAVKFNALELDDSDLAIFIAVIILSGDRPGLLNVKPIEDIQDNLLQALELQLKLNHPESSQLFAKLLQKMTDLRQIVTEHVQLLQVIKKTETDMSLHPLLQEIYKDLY
Method in brief: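 GeneBLAzer PPARg UAS-bla HEK293H cells carrying a stably integrated beta-lactamase reporter were pre-incubated 5 h at 37C, then exposed to compounds in DMSO for 17 h at 37C; LiveBLAzer B/G FRET substrate was added for 1 h at room temperature and fluorescence read.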

[15] = target: Peroxisome proliferator-activated receptor gamma (Homo sapiens) (UniProt P37231); experiment: qHTS assay to identify small molecule antagonists of the peroxisome proliferator-activated receptor gamma (PPARg) signaling pathway (AID 743191; calls by dose curve; also: series mostly up to about 63 µM; nearly all actives have a fitted effect of over 30% in size)
Method in brief: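 GeneBLAzer PPARg UAS-bla HEK293H cells carrying a UAS-driven beta-lactamase reporter were plated at 3000 cells/well, preincubated 5 h at 37C, then given compound for 17 h at 37C; LiveBLAzer B/G FRET substrate was read after 1 h at room temperature.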

[16] = qHTS assay to identify small molecule antagonists of the peroxisome proliferator-activated receptor gamma (PPARg) signaling pathway - cell viability counter screen (AID 743194); also: nearly all actives have a fitted effect of over 55% in size
Method in brief: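 PPARg-UAS-bla HEK293H cells were plated, rested 5 h at 37 C, then treated with compounds plus rosiglitazone (50 nM final) for 17 h at 37 C; viability was then read by CellTiter-Glo luminescence after 30 min at room temperature.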

[17] = qHTS assay for small molecule agonists of the antioxidant response element (ARE) signaling pathway (AID 743202; active = well fitted activation curve with a large enough effect in the signal ratio in the repeat runs, not every such curve was filed as active; the % refers to the signal ratio)
Method in brief: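 Read-out: LiveBLAzer B/G FRET substrate fluorescence after 2 h at room temperature, following 16 h compound treatment at 37 C of HepG2 cells carrying an ARE-driven beta-lactamase reporter.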

[18] = qHTS assay for small molecule agonists of the antioxidant response element (ARE) signaling pathway - cell viability counter screen (AID 743203; calls by dose curve; also: nearly all actives have a fitted effect of over 55% in size)
Method in brief: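 CellSensor ARE-bla HepG2 cells, 2,000 per well, rested 5 hrs at 37C/5% CO2, then exposed to compound in DMSO for 16 hrs; viability read as CellTiter-Glo luminescence after 30 min at room temperature, in the reporter wells.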

[19] = qHTS assay for small molecule activators of the heat shock response signaling pathway (AID 743210; active = well fitted activation curve with a large enough effect in the signal ratio in the repeat runs, with a control signal flat, not every such curve was filed as active; the % refers to the signal ratio; also: series mostly up to about 63 µM)
Method in brief: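 HSE-bla HeLa cells (beta-lactamase reporter under heat shock response elements) were exposed to compounds for 5 h at 37 C, then loaded with LiveBLAzer B/G FRET substrate for 2.5 h at room temperature before fluorescence reading.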

[20] = qHTS assay for small molecule activators of the heat shock response signaling pathway - cell viability counter screen (AID 743209); also: nearly all actives have a fitted effect of over 50% in size
Method in brief: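 CellSensor HSE-bla HeLa cells, plated overnight at 37 C/5% CO2, were exposed to compounds in DMSO for 5 h at 37 C. Viability was then read in the same wells by CellTiter-Glo luminescence after 30 min at room temperature.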

Measured: Potency

Cc1ccc(S(=O)(=O)O)cc1C
not listed: [20]
inactive: all other assays above

C=CCNCC=C
inactive: all assays above

FC(F)(F)C(Cl)Br (stereo not drawn)
inactive: all assays above

NCCOCCO
not listed: [14] | [15]
inactive: all other assays above

COC(=O)c1ccc(C)cc1
not listed: [14] | [15] | [20]
inactive: all other assays above

COC(=O)CC(=O)OC
not listed: [20]
inactive: all other assays above

C1COCCN1
not listed: [14] | [15] | [19] | [20]
inactive: all other assays above

CC1(C)C(C=C(Cl)Cl)C1C(=O)OCc1cccc(Oc2ccccc2)c1 (stereo not drawn)
not listed: [14] | [15]
inactive: all other assays above

C=C[Si](OCCOC)(OCCOC)OCCOC
inactive: all assays above

CC(C)(C)c1cccc(C(C)(C)C)c1O
not listed: [19] | [20]
inactive: all other assays above

[Na+]
not listed: [20]
inactive: all other assays above

CCCCCCCCCCCCO
not listed: [19]
inactive: all other assays above

CC(C)[N+](C)(CCOC(=O)C1c2ccccc2Oc2ccccc21)C(C)C
inactive: all assays above
